Methyltransferases: Primary Screen for Target Class Profiling of Small Molecule Inhibitors of Methyltransferases | purified enzyme, MTase-Glo SAH luminescence; active compounds read low | calls only at 40 µM | 25,000 compounds, 3.9% hits | AID 1745853, 2022; call rule not given here
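Each enzyme was reacted with SAM and its substrate, with compounds tested once at 40 uM; SAH formed was read by MTase-Glo luminescence.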
The depositor's hits bear a star; i = inactive; + = active, no number. This is one part of a sample in which hits are shown more often than they occur. % is set by controls: 0 for no effect and ±100 for the full control effect.

SMILES | Methyltransferases
Brc1c(Br)c(Br)c2n[nH]nc2c1Br | +
CCCCN(CC)CCN1C(=O)c2cc3occc3n2CC1(C)C(=O)NC1CCCCCC1 (stereo not drawn) | i
COc1cc2nc(N3CCN(C(=O)c4ccco4)C4CCCCC43)nc(N)c2cc1OC (stereo not drawn) | +
COc1ccc2c(c1)c(NC(C)=O)c1n2CC(C)(C(=O)NC2CCCC2)N(Cc2ccccn2)C1=O (stereo not drawn) | i
O=C1CC(=O)Nc2cc(S(=O)(=O)Nc3ccc(Br)cc3F)ccc2N1 | i
O=C(Cn1nc2nc(Nc3ccc(F)cc3)ccn2c1=O)Nc1ccccc1Cl | i
COc1cc(C(C)=O)ccc1O[C@@H]1O[C@H](CO)[C@@H](O)[C@H](O)[C@H]1O | i
O=C(NCCc1ccccc1)Nc1cccn2ncnc12 | i
C[C@@H]1O[C@@H](O[C@H]2[C@@H]3C=CO[C@@H](O[C@@H]4O[C@H](CO)[C@@H](O)[C@H](O)[C@H]4O)[C@@H]3[C@@]3(CO)O[C@@H]23)[C@H](O)[C@H](OC(=O)/C=C/c2ccccc2)[C@H]1O | i
COc1cccc(CN2C(=O)c3nc4ccccc4n3CC2(C)C(=O)NCc2ccccc2)c1OC (stereo not drawn) | i
CCCn1c(=O)c2ccc(Cl)cc2n2c(SCC(=O)Nc3cccc(OC)c3)nnc12 | i
CCC(C(=O)NCc1cccc(Cl)c1)n1ccc2cc(S(=O)(=O)N3CCCCC3)ccc21 (stereo not drawn) | i
Cn1c(=O)c2ccc(C(=O)NC3CCCC3)cc2n2c(SCC(=O)Nc3ccc(Cl)cc3)nnc12 | i
Cc1ccccc1CNC(=O)C1(C)Cc2ccccc2C(=O)N1Cc1ccc(C(F)(F)F)cc1 (stereo not drawn) | i
CN(CCCN1C(=O)c2ccc(-c3ccco3)n2CC1(C)C(=O)NC1CCCC1)C1CCCCC1 (stereo not drawn) | i
CCN1CCN(C(=O)c2ccc(-c3nnc4ccc(NC(=O)C5CC5)cn34)cc2)CC1 | i
C=CCn1c(=O)c2ccc(C(=O)NCC(C)C)cc2n2c(=O)[nH]nc12 | i
COc1ccc(CNC(=O)CCc2nnc3n(CCC(C)C)c(=O)c4ccccc4n23)cc1 | i
CN1CCN(CCOc2cc(OC3CCOCC3)c3c(Nc4c(Cl)ccc5c4OCO5)ncnc3c2)CC1 | +
COCCOc1ccnc(-c2noc([C@@H]3CCCN3Cc3ccncc3)n2)c1 | i
COc1cc(/C=C/C(=O)OC[C@H]2O[C@@](CO)(O[C@H]3O[C@H](CO)[C@@H](O)[C@H](O)[C@H]3O)[C@@H](OC(=O)/C=C/c3ccc(O)c(OC)c3)[C@@H]2O)ccc1O | +
COc1ccc(N(C(=O)c2ccc(C)cc2)S(=O)(=O)c2ccc3c(c2)n(C)c(=O)n3C)cc1 | i
CC1=CC(=O)CC(C)(C)C1(O)CCC(C)O (stereo not drawn) | +
Cn1c(=O)c2ccc(C(=O)NC3CCCC3)cc2n2c(=O)n(CC(=O)Nc3ccccc3Cl)nc12 | i
CC1(CO)CC[C@]2(C(=O)O[C@@H]3O[C@H](CO)[C@@H](O)[C@H](O)[C@H]3O)CC[C@]3(C)C(=CCC4[C@@]5(C)CC[C@H](O[C@@H]6O[C@H](C(=O)O)[C@@H](O)[C@H](O)[C@H]6O)C(C)(C)C5CC[C@]43C)C2C1 (stereo partly drawn) | i
SMILES | Methyltransferases
COc1ccccc1CNS(=O)(=O)c1ccc2[nH]c3c(c2c1)CCCC3 | i
C=C(F)c1sc(CNCCCNc2cc(=O)c3ccccc3[nH]2)c(C)c1Br | +
Cc1[nH]c(=O)c(C#N)cc1-c1ccncc1 | i
Oc1ccc(CC2NCCc3cc(O)c(O)cc32)cc1 (stereo not drawn) | i
CCOc1ccccc1NC(=O)N1Cc2c(sc3c2CCCC3)-n2cccc2C1c1cccc(F)c1 (stereo not drawn) | i
Oc1cccc(Nc2ccnc3[nH]c4ccccc4c23)c1 | +
CC(C)Cn1c(=O)c2ccc(C(=O)NC3CCCCC3)cc2n2c(=O)[nH]nc12 | i
CC1CCCC(NC(=O)C2(C)Cn3c(cc4sccc43)C(=O)N2Cc2cccs2)C1C (stereo not drawn) | i
COCCNC(=O)CCc1nnc2n(Cc3ccccc3)c(=O)c3ccccc3n12 | i
CC(C)CNC(=O)c1ccc2c(=O)n(C(C)C)c3nn(CC(=O)NC(C)(C)C)c(=O)n3c2c1 | i
Cc1ccc(Cn2c(=O)c3ccc(C(=O)NC4CCCCC4)cc3n3c(=O)n(C)nc23)cc1 | i
CC(=O)O[C@@H]1[C@@H](OC(C)=O)[C@H](C)O[C@@H](O[C@H]2[C@@H]3C=CO[C@@H](O[C@@H]4O[C@H](CO)[C@@H](O)[C@H](O)[C@H]4O)[C@@H]3[C@@]3(CO)O[C@@H]23)[C@@H]1OC(=O)/C=C/c1ccccc1 | i
O=C1NC(=O)C(c2cnc3ccccn23)=C1c1cn2c3c(cc(F)cc13)CN(C(=O)N1CCCCC1)CC2 | +
c1ccc2c(Oc3nc(Nc4ccc(N5CCOCC5)cc4)c4ncn(C5CCCCC5)c4n3)cccc2c1 | +
COc1ccc(-c2cc3n(n2)CC(C)(C(=O)NCc2ccccc2OC)N(c2ccccc2C)C3=O)cc1 (stereo not drawn) | i
O=C(CCc1nnc2n(Cc3ccccc3)c(=O)c3ccccc3n12)N1CCN(c2cccc(Cl)c2)CC1 | i

Screening data: PubChem BioAssay, National Center for Advancing Translational Sciences (NCATS)
